The list is not random: actives were taken first. Their share in the collection is about 13%.
CHX counter – affects cycloheximide protein synthesis inhibition readout, counter-screen | cell reporter, cycloheximide protein synthesis inhibition counterscreen | max response, % | 12% of 300,000 active; in the data active means max response mostly above about 13%, no sharp cut-off; inactive means mostly below about 14%; further: read at 38.3 µM for the half of the compounds with a filed dose
FMDV inh – antivirals against foot and mouth disease virus. FMDV antiviral cell-based qHTS. Potency, µM (highest dose often 57.9 µM), actives largely listed as inhibitors. 1.2% of 410,000 active; calls by dose curve; tested in HEK293T cells; further: read-out not given here; nearly all actives have a fitted effect of over 45% in size
MARV entry inh – blocks Marburg virus binding to or entry into cells | AID 540276 | Potency, µM (doses to about 37.8 µM), usual class: inhibitors | Marburg virus pseudotyped entry inhibition, cell reporter | 1.8% of 300,000 active; calls by dose curve; tested in HEK293 cells
LASV entry inh – Lassa virus entry inhibition | Lassa virus pseudotype entry inhibition, cell reporter | Potency, µM (highest dose often 37.9 µM), most hits filed as inhibitors | 1.2% of 300,000 active; calls by dose curve; tested in HEK293 cells; further: nearly all actives have a fitted effect of over 50% in size
Shiga inhibitor – Shiga toxin inhibition; Vero cells, Shiga toxin protein synthesis inhibition reporter; inhibition, % at 38.7 µM; 9.2% of 290,000 active; in the data active means inhibition mostly above about 28%, no sharp cut-off; inactive means mostly below about 43%
HCV inh – blocks hepatitis C virus; Huh7.5.1 HCVcc-Cre infection, luciferase reporter, 44 h; Potency, µM (series often up to 41.8 µM), most hits filed as inhibitors; 3.4% of 340,000 active; AID 651820; active means well fitted inhibition curve with a large enough effect; inconclusive means small, poorly fitted or top-dose-only effect, or another doubt; inactive means no such curve, though single readings can be large or run the other way
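1,000 cells/well; 4 h culture; + compound; + HCVcc-Cre (~0.5 moi); 44 h; luciferase substrate, RT 15 min; read 15 sec.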
Large screens that a line does not name were inactive.

O=C(COc1ccccc1)NCC(=O)N/N=C/C=C/c1ccccc1	none
c1ccc(CN2CCN(Cc3nnc(-c4ccccc4)o3)CC2)cc1	none
CCCC(=O)Nc1cc(OC)c(NC(=O)NC2CCCCC2)cc1OC	HCV inh inconclusive (no result: FMDV inh)
N#CC12C(N)=NC3(OCCO3)C1(C#N)C1=C(CCC1)NC2c1ccccc1 (centres undefined)	CHX counter 17
S=C(NCC1CCCO1)Nc1ccc(Cl)cc1Cl (centres undefined)	CHX counter 46.2, LASV entry inh inconclusive, Shiga inhibitor 143.5
CCOc1ccc(/C=N/N2C(C)CCCC2C)cc1 (centres undefined)	CHX counter 37
CCc1nnc(NC(=O)CSc2nnc(-c3cccnc3)n2CCc2ccccc2)s1	none
O=C(Nc1sc2c(c1C(=O)O)CCC2)c1cccc(Cl)c1	CHX counter 44, MARV entry inh inconclusive, Shiga inhibitor 70
Cn1ncc(N=Cc2c(O)ccc3ccccc23)c1C(=O)Nc1cccc(Cl)c1	MARV entry inh 18µM, LASV entry inh inconclusive, HCV inh inconclusive
O=C(CSc1nnc(-c2ccc3c(c2)OCCO3)o1)N1CCCC1	CHX counter 44, MARV entry inh inconclusive, LASV entry inh inconclusive
CC1=CC2=NC(=O)/C(=C\c3cc(C)n(-c4ccccc4)c3C)C(=N)N2O1	MARV entry inh inconclusive
CCCc1nnc(SCC(=O)Nc2ccc(OCC)cc2)n1N	none
O=[N+]([O-])c1cccc(-c2ccc(/C=N/NC(=S)NCc3ccco3)o2)c1	MARV entry inh inconclusive, HCV inh inconclusive
C=CCNC(=O)Nc1ccc(F)c(Cl)c1	none (no result: MARV entry inh, LASV entry inh)
CCn1ccnc1CN(C)Cc1cn[nH]c1-c1ccc(F)cc1F	none
O=C1CCN(S(=O)(=O)c2ccccc2)CCN1CCOCc1ccc(C(F)(F)F)cc1	FMDV inh inconclusive, HCV inh 10µM (no result: MARV entry inh, LASV entry inh)
O=C(NC1CCCCCC1)c1ccco1	CHX counter 12.1 (no result: MARV entry inh, LASV entry inh)
Cc1csc(NC(=O)NCC2CCCC(CNC(=O)Nc3nc(C)cs3)C2)n1 (centres undefined)	CHX counter 30, MARV entry inh inconclusive, Shiga inhibitor 43, HCV inh inconclusive
CC(=O)c1cnc(Nc2cccc(Cl)c2Cl)s1	CHX counter 37.2, Shiga inhibitor 81.2 (no result: LASV entry inh)
COc1ccc(CNc2ccc([N+](=O)[O-])cn2)cc1	CHX counter 28, MARV entry inh inconclusive, LASV entry inh inconclusive, Shiga inhibitor 59
CCCC(c1nnnn1CS(=O)(=O)c1ccc(C)cc1)N1CCN(c2ccccc2)CC1 (centres undefined)	MARV entry inh inconclusive, LASV entry inh 11µM, HCV inh inconclusive
Cc1ccc(Nc2nc(=O)c3cccnc3s2)c(Br)c1	CHX counter 19, MARV entry inh inconclusive, LASV entry inh inconclusive
C=Cn1ccnc1P(O)(=S)c1nc(C)c(CCOC(C)=O)s1 (centres undefined)	none
NC(=O)C1CC(=O)N(c2ccc(OCc3ccc(Cl)cc3)cc2)C1 (centres undefined)	CHX counter 50, Shiga inhibitor 79 (no result: MARV entry inh, LASV entry inh)
O=C(CSc1nnc(COc2ccccc2)n1-c1ccccc1)c1cccs1	CHX counter 34, LASV entry inh inconclusive
O=C(NCCCO)/C(=C/c1ccco1)NC(=O)c1ccc(Br)o1	none
CC1CN(C(=O)CSc2nc(N)cc(N)n2)CC(C)O1 (centres undefined)	none (no result: CHX counter, MARV entry inh, LASV entry inh, Shiga inhibitor)
CCOC(=O)C1(CC)NC(c2cccc(F)c2)C2C(=O)N(CC)C(=O)C21 (centres undefined)	MARV entry inh inconclusive
Cn1c(=O)c2c(nc(N3CCCCC3)n2CCSc2nc3ccccc3s2)n(C)c1=O	LASV entry inh inconclusive, HCV inh inconclusive
COc1ccc(C(=O)Nc2ccccc2C(=O)Nc2ccc(C(=O)O)cc2)cc1	CHX counter 11
Cc1ccc(NC(=O)c2cc(NC(=O)CCCC(=O)O)ccc2Cl)cc1Cl	none
O=C(Cc1ccccc1)Nc1ccccc1C(=O)Nc1ccc(C(=O)O)cc1	none
CC(C)(C)n1ncc2c(=O)n(CC(=O)NCc3ccccc3Cl)cnc21	CHX counter 32, MARV entry inh inconclusive, LASV entry inh inconclusive, Shiga inhibitor 64
